# Sampled rows, rich in hits. Any-hit rate of the full collection: about 1.3%.
# sEH act = soluble epoxide hydrolase activators, primary screen, biochemical, human sEH | hit rate 0.04% among 91,000 | AID 717, 2007 | activation, % at 2 µM | Bifunctional epoxide hydrolase 2 (Homo sapiens), P34913 | purified human sEH enzymatic activity, activator screen; in the data active = activation above about 37%
# BAP1 inh = inhibitors of BAP1 deubiquitinase, primary screen, biochemical, Ub-AMC fluorescence, kinetic | recombinant BAP1, Ub-AMC hydrolysis fluorescence kinetic; hits give low values | Ubiquitin carboxyl-terminal hydrolase BAP1 (Homo sapiens), Q92560 | hit rate 0.48% among 72,000 | calls only at 20 µM;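 active = activity remaining at or below 50% of control, provided the compound also passes the data quality filters; inactive = the rest, including low values that fail the filters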
# Target sequence (Q92560 whole entry, looked up): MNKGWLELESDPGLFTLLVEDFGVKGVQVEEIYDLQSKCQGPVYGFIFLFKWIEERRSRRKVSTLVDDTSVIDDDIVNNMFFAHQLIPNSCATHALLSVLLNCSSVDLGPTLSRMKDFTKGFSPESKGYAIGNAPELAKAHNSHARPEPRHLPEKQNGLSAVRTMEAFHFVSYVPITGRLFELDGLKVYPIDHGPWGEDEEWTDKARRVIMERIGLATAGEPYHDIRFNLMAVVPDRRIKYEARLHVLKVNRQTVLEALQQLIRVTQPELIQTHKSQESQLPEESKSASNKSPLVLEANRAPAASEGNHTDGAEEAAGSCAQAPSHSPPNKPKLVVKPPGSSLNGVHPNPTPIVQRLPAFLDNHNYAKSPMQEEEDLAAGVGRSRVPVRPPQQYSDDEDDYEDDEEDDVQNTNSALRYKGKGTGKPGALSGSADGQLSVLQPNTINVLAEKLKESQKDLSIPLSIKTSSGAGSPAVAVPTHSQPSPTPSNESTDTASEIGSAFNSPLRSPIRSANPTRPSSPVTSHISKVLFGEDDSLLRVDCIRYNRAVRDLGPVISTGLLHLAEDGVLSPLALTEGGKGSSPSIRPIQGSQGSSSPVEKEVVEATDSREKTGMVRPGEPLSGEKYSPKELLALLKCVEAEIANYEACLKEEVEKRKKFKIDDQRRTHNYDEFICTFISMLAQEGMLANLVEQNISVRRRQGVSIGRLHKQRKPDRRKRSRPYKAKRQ
# PLAP act = PLAP enzyme activators, biochemical, luminescence, HTS; Alkaline phosphatase, placental type (Homo sapiens), P05187; purified PLAP enzyme, luminescent substrate read-out; hits give high values; activation fold at 20 µM; hit rate 1.2% among 96,000; AID 696, 2007; in the data active = activation fold above about 2
# sEH inh = soluble epoxide hydrolase inhibitors, primary screen, biochemical, human sEH | Bifunctional epoxide hydrolase 2 (Homo sapiens), P34913 | recombinant human sEH enzymatic activity assay | inhibition, % at 2 µM | hit rate 0.34% among 91,000 | AID 707, 2007; in the data active = inhibition above about 80%
# Numbers stand for hits; - = inactive; . = no result shown; + = active, no number.
SMILES,sEH act,BAP1 inh,PLAP act,sEH inh
CCC(=O)c1ccc(N2CCCC2)c(F)c1,39,.,.,-
CCN(CC)CC#CC(O)(c1ccccc1)c1cccc(F)c1 (stereo not given),.,-,.,.
CCC(=O)c1ccc(N2CCCCCC2)c(F)c1,.,-,-,.
COc1ccccc1-c1csc(NC(=O)c2cccc(Oc3ccccc3)c2)n1,.,-,.,.
CCCCCn1c(N)nc2c1c(=O)[nH]c(=O)n2C,.,-,.,.
CC(=O)c1cccc(NC(=O)NC(C)c2ccncc2)c1 (stereo not given),-,-,2.2,-
O=C(CSc1ncn[nH]1)Nc1nc(-c2ccccc2)cs1,-,.,2.8,-
CC(=O)NC1CC2CCCC(C1)N2C(=O)Nc1ccc(Cl)c(C(F)(F)F)c1 (stereo not given),-,-,-,87
COc1ccc(CNC(=O)c2cccc([N+](=O)[O-])c2C)cc1,.,-,.,.
Nc1nc(-c2cccnc2)nn1C(=O)CCc1ccccc1,-,-,.,-
Cc1ccc(S(=O)(=O)N2CCC(C(=O)NCCN3CCCCCC3)CC2)cc1,-,-,2.1,-
O=C(O)c1cc(S(=O)(=O)N2CCOCC2)ccc1Cl,.,-,.,.
Cc1c([N+](=O)[O-])ccc2nsnc12,.,-,.,.
CCOC(=O)c1ccc(N2C(=O)CC(N(Cc3ccc4c(c3)OCO4)C(=O)Nc3ccccc3)C2=O)cc1 (stereo not given),-,.,2,-
Cn1c(COc2ccc(Br)cc2)nc2ccccc21,.,-,.,.
O=C(OCCCCN1C(=O)c2ccccc2C1=O)c1n[nH]c2ccccc12,-,.,2,-
Cc1ccc(OCc2ccc(C(=O)Nc3nccs3)o2)cc1C,-,.,-,-
CCOC(=O)C1=C(C)NC(=S)N(C(C)=O)C1c1ccccc1F (stereo not given),.,-,.,.
Cc1ccc(S(=O)(=O)N(CC(=O)N2CCC(C)CC2)c2cccc(C)c2)cc1,-,.,2.2,-
Brc1c(CSc2nc3ccccc3o2)nc2ccccn12,.,-,.,.
CCCc1nnc(NC(=O)CSc2ncn[nH]2)s1,-,-,2.7,-
Cc1ccc(S(=O)(=O)N2CCC(C(=O)N3CCC[C@H]3C(=O)NC3CCS(=O)(=O)C3)CC2)cc1 (stereo not given in full),-,-,2,-
Cc1ccc(OCC(=O)Nc2c(C)n(C)n(-c3ccccc3)c2=O)cc1,.,-,.,.
CCC(C)(C)n1nnnc1C(c1ccc2ncccc2c1)N1CCN(Cc2ccc3c(c2)OCO3)CC1 (stereo not given),-,-,2.1,-
O=[N+]([O-])c1ccc(S(=O)(=O)Nc2nc3ccccc3s2)cc1,.,-,.,.
SMILES,sEH act,BAP1 inh,PLAP act,sEH inh
Clc1ccc(OCc2nc(-c3ccccn3)n[nH]2)cc1,-,-,2.3,-
O=C(COc1ccccc1)Nc1cccc(-c2nnc(-c3ccccc3)o2)c1,.,+,-,.
COc1ccc(S(=O)(=O)N(CC(=O)N2CCOCC2)Cc2ccccc2)cc1C,-,.,2,-
O=C(COc1ccccc1)Nc1nnc(-c2ccccc2)o1,-,-,-,-
CCOC(=O)c1c(NC(=O)CSc2ncn[nH]2)sc(C)c1C,-,.,2,-
Cc1ccc(OCc2nc(-c3ccccn3)no2)cc1,-,.,-,-
COc1ccc(NC(=O)Cn2nnc(-c3ccccc3F)n2)cc1,-,-,-,-
Brc1ccc(OCc2nc(-c3ccccn3)n[nH]2)cc1,-,.,2.2,-
CCc1ccc(-c2ccc(C(=O)Nc3cccc([N+](=O)[O-])c3)cc2)nc1,.,-,.,.
O=C(Nc1cccc(-c2nnn(CC(=O)N3CCc4ccccc4C3)n2)c1)C1CCC1,-,.,2.3,-
C/C(=N\NC(=O)c1c[nH]c2ccccc12)c1ccc(C)o1,-,.,2.6,-
C[C@H](N)c1nnc(SCC(=O)c2ccc(Cl)cc2)o1,-,.,2.9,-
C/C(CC(=O)Nc1ccc(N(C)C)cc1)=N\NC(=O)c1ccccn1,-,.,2,-
OC(COCC1COc2ccccc2O1)CN1CCN(c2ccccc2F)CC1 (stereo not given),47,.,-,-
CCOc1ccc2cc(C(N)=O)c(=O)oc2c1,.,-,.,.
CCn1cc(C(=O)NCc2ccco2)c(=O)c2cc(S(=O)(=O)N3CCCCCC3)ccc21,-,-,-,-
CCCc1ccc(-c2ccc(C(=O)OCc3ccco3)cc2)nc1,.,-,.,.
O=C(NCCCN1CCCC1=O)c1ccc(OCc2ccccc2)cc1,-,.,2.1,-

# High-throughput results as filed in PubChem BioAssay.
